# Compound activity (PubChem BioAssay)
# LmPK inhibitor: qHTS Assay for Inhibitors of Leishmania Mexicana Pyruvate Kinase (LmPK). Q27686. 290,000 compounds, 0.37% hits. Potency, µM (doses to about 57.5 µM), without a hit: top-dose activity change, negative = inhibition, usual class: inhibitors. AID 1721, 2009. purified LmPK, Kinase-Glo ATP luminescence, 1 h; further: potency means the concentration at half of the fitted maximal effect; on the % scale 0 is the no-effect control and ±100 the full control effect
# Target sequence (Q27686 whole entry, looked up): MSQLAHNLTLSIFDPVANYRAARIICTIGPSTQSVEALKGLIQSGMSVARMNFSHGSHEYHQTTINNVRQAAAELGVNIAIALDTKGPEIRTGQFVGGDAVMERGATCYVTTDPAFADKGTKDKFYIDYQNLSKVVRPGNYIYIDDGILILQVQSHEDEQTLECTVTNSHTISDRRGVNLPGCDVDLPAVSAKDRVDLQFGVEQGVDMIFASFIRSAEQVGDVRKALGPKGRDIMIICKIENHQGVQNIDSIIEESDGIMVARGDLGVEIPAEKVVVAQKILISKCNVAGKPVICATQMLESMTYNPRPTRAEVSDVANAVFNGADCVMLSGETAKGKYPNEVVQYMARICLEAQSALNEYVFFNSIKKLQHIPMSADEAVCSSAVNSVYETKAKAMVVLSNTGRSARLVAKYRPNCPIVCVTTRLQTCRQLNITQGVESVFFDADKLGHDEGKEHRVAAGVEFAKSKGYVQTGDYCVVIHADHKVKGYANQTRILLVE
#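 ATP generated from ADP (0.1 mM) and PEP (0.5 mM) by 0.1 nM LmPK over 1 h at room temperature (pH 7.2 imidazole buffer) was detected by coupled luciferase luminescence. Values were normalized to uninhibited and no-enzyme wells.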
# Giardia FBPA inh: qHTS Assay for Inhibitors of Fructose-1,6-bisphosphate Aldolase from Giardia Lamblia | Potency, µM (top dose mostly 59.6 µM), without a hit: at the top dose activity, negative = inhibition, usual class: inhibitors | 290,000 compounds, 0.71% hits | AID 2451, 2010 | A8B2U2 | purified Giardia FBPA; further: potency means the concentration at half of the fitted maximal effect; on the % scale 0 is the no-effect control and ±100 the full control effect; nearly all actives have a fitted effect of over 55% in size
#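 Giardia FBPA (40 nM reagent) was preincubated 10 min at RT with compound (up to 57.5 uM final), then substrate plus GAPDH/TPI/NAD/arsenate coupling system with diaphorase/resazurin was added; resorufin fluorescence (525/598 nm) was read after 20 min.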
# Tb PYK inh: qHTS of Trypanosoma Brucei Inhibitors | pyruvate kinase (Trypanosoma brucei), Q57TT1 | TbPYK enzyme, Kinase-Glo Plus ATP luminescence, 45 min | Potency, µM (top dose mostly 76.8 µM), without a hit: at the highest dose activity, negative = inhibition, usual class: inhibitors | 410,000 compounds, 0.12% hits; further: potency means the concentration at half of the fitted maximal effect; on the % scale 0 is the no-effect control and ±100 the full control effect; nearly all actives have a fitted effect of over 50% in size
#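 Luminescence from Kinase-Glo Plus, added after a 45-minute room-temperature reaction, served as the end-point read-out. The enzyme and substrate were preincubated with compound before ADP (130 uM final) initiated turnover. Concentration-effect curves came from normalized qHTS data.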
# Shiga inhibitor: A qHTS for Small Molecule Inhibitors of Shiga Toxin; Vero cells, Shiga toxin protein synthesis inhibition reporter; inhibition, % at 38.7 µM; 290,000 compounds, 9.2% hits; AID 2315, 2010; in the data active means inhibition mostly above about 28%, no sharp cut-off; inactive means mostly below about 43%; further: 0% is about no effect
# Cycloheximide cs: Cycloheximide Counterscreen for Small Molecule Inhibitors of Shiga Toxin; cell reporter, cycloheximide protein synthesis inhibition counterscreen; 300,000 compounds, 12% hits; AID 2314, 2010; max response, %; in the data active means max response mostly above about 13%, no sharp cut-off; inactive means mostly below about 14%; further: read at 38.3 µM for the half of the compounds with a filed dose; 0% is about no effect
# RE007 growth inh: qHTS Assay for Inhibitors of the HIV-1 protein Vpr; S. pombe RE007 Vpr strain, BacTiter-Glo ATP luminescence, 24 h; Potency, µM (top dose mostly 92.2 µM), without a hit: top-dose activity change, negative = less growth, actives largely listed as inhibitors; 360,000 compounds, 0.21% hits; active means well fitted falling curve with a large enough effect; inconclusive means small, poorly fitted or top-dose-only effect; inactive means no such curve, though single readings can be large or run the other way; further: potency means the concentration at half of the fitted maximal effect; on the % scale 0 is the no-effect control and ±100 the full control effect; nearly all actives have a fitted effect of over 50% in size
#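 Fission yeast strain RE007, carrying one chromosomally integrated HIV-1 vpr copy, was seeded at OD 0.01 in PMG+AL medium with 23 nL pinned compound. After 24 h at 30 °C and 99% humidity, viability was read by BacTiter-Glo luminescence.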
# An asterisk follows results filed as active; ? = inconclusive; . = not tested or not shown; [ ] = another dose, or the depositor's remark. Many of the other results were omitted from the sample, so hits are more common in it than they were. Unless noted, the call rests on the fitted dose curve; in most records, active means well fitted curve in the direction sought with a large enough effect; inconclusive means small, poorly fitted or top-dose-only effect, or another doubt; inactive means no such curve, though single readings can be large; an effect the other way counts as inactive or inconclusive.
SMILES,LmPK inhibitor,Giardia FBPA inh,Tb PYK inh,Shiga inhibitor,Cycloheximide cs,RE007 growth inh
COc1ccc(/C=C/C2=Nc3ccccc3NC(C)(C)C2)cc1OC,2%,-6%,0%,59*,42*,-6%
CCC1CN(C(=O)Nc2cccc(OC)c2)c2ccccc2O1 (stereo not drawn),.,.,4%,.,.,.
Cc1cc(C)c(OCCCON2C(=O)CCC2=O)c(Br)c1,-6%,-3%,1%,-7,1,16%
CCC(=O)N1CCc2cc(CNC(=O)c3cccc(N(C)C)c3)ccc21,.,.,-4%,.,.,.
Cc1cc(C2=NNC(=Nc3ccccc3)SC2)c(C)n1C,-7%,-14%,?,69*,35*,4%
COc1cc2ccc(=O)oc2c(O)c1O,.,25µM*,?,.,.,-5%
Clc1ccc2[nH]c3c(NCCN4CCOCC4)ncnc3c2c1,5%,2%,1%,24,7,-4%
Cc1ccc(C(=O)Nc2ncccc2S(=O)(=O)c2ccccc2)cc1,0%,-7%,4%,66*,12*,12%
Cc1nc(-c2coc3cc(O)c(C)cc3c2=O)cs1,7.1µM*,-6%,-9%,39,21*,-26%
CN(C)c1ccc(-c2ccc3ncnc(NC4CC4)c3c2)cc1,.,-9%,.,.,.,.
CC(C)(C)c1ccc(C(=O)OCCN2CCCCC2)cc1,1%,-7%,-1%,55*,22*,-14%
CN1CCN(c2nc(-c3ccc(C(C)(C)C)cc3)nc3ccccc23)CC1,-2%,?,-2%,59*,57*,-9%
Nc1nc(-c2cc(-c3ccccc3)no2)cs1,?,2%,-5%,69*,32*,?
Cc1noc(C)c1C(=O)N1CCC2(CC1)CN(c1ccccc1)C2,.,-17%,5%,.,.,.
COc1cccc(N2CCN(C(=O)CCSCc3ccccc3F)CC2)c1,1%,-11%,-3%,21,-6,0%
C/C(=N\N=C\c1ccc(N(C)C)cc1)c1cccc([N+](=O)[O-])c1,-9%,-7%,-13%,50*,37*,4%
COc1ccc(-c2nn(-c3ccccc3)cc2C(=O)N2CCOCC2)cc1,1%,6%,10%,18,-3,4%
COc1ccccc1C(=O)OCc1cc(=O)n2nc(C3CC3)sc2n1,.,.,6%,.,.,.
O=C(COc1ccc2ccccc2c1)Nc1ccccc1C(=O)O,0%,-4%,2%,19,20*,-1%
COc1ccc(-c2ccc(-c3noc(-c4ccccc4OC)n3)c(OC)n2)cc1,7%,3%,2%,-6,2,-15%
Cc1ccc(-n2cc(CN3CCN(C(=O)c4ncn[nH]4)CC3)c(-c3ccc(F)cc3)n2)cc1,-5%,-17%,-1%,40,17*,3%
CC(=O)Nc1ccc(NC(=O)c2oc3c(c2C)-c2nn(Cc4ccccc4Cl)cc2CC3)cc1,.,.,-6%,.,.,.
O=C(/C=C/c1cccs1)Nc1ccc([N+](=O)[O-])cc1,-2%,-1%,-8%,30*,48*,-2%
CC1CCC(=NNC(=O)Cc2ccccc2)CC1 (stereo not drawn),2%,0%,-2%,9,14*,-3%
Clc1cccc(-c2cc3nc4c(c(N5CCOCC5)n3n2)CCCC4)c1,1%,-8%,0%,46,22*,4%
SMILES,LmPK inhibitor,Giardia FBPA inh,Tb PYK inh,Shiga inhibitor,Cycloheximide cs,RE007 growth inh
O=C(Nc1ccc(F)cc1)C(=O)C1C(=O)Nc2ccccc21 (stereo not drawn),-2%,-18%,0%,55*,14,-10%
CCC(=O)N1N=C(c2ccc(NS(C)(=O)=O)cc2)CC1c1ccc(N(C)C)cc1 (stereo not drawn),-2%[11.5 µM],-11%,2%,72*,30*,-17%
C/C(=N\NC(=O)CCCNc1ccccc1)c1ccncc1,-11%,0%,-4%,-4,-1,?
COc1ccc(Nc2nc(Nc3ccc(OC)cc3OC)nc(N3CCOCC3)n2)c(OC)c1,.,.,2%,.,.,.
CC(=O)NCC(=O)OCC(=O)Nc1nc(-c2ccccc2)cs1,0%,1%,2%,63*,16*,3%
CC(=O)c1ccc(NC(=O)CNCc2cccs2)cc1,-3%,?,19%,52*,54*,1%
COc1cc2c(cc1CC=C(C)C)C(=O)C[C@@H](c1ccc(O)cc1)O2,.,-3%,.,-2,-8,.
O=C1NC(=O)/C(=C\c2ccc(OCc3cccc(C(=O)O)c3)c(Cl)c2)N1,-6%,24%,1%,161*,81*,-8%
C=CCOc1c(CNc2cccc(C(=O)O)c2)cccc1OCC,2%,23%,2%,13,13,20%
C=CCOc1c(CNc2cccc(C(=O)O)c2)cccc1OC,9%,?,-2%,71*,37*,0%
O=C1c2ccccc2S(=O)(=O)N1Cc1nnc(-c2ccccc2Br)o1,2%,7%,3%,5,12,10%
CN1C(=O)C(O)(c2sc(N)nc2-c2ccccc2)c2ccccc21 (stereo not drawn),3%,-4%,-6%,18,-1,-15%
O=C(NC(=S)Nc1cccc(NC(=O)c2ccccc2)c1)c1cccc([N+](=O)[O-])c1,0%,1%,-5%,-9,-1,21%
CCCCC(CC)CNC(=O)CCCn1c(=O)[nH]c2ccsc2c1=O (stereo not drawn),.,.,0%,.,.,.
O=c1c2oc3ccccc3c2n(Cc2ccccc2F)c(=O)n1Cc1ccccc1,.,.,1%,.,.,.
CCOC(=O)c1noc2ncnc(N3CCN(c4cccc(Cl)c4)CC3)c12,.,.,-4%,.,.,.
CC1=NN(c2ccccc2)C(=O)C1(C)C,-4%,6%,-7%,-22,2,9%
Cc1ccsc1C(=O)N1CCCC(CO)(Cc2ccccc2)C1 (stereo not drawn),11%,2%,2%,38,22*,-1%
NCc1ccc(-c2nc3ccccc3o2)cc1,2%,0%,.,93*,59*,.
CCOc1ccc(NC(=S)N(CC)Cc2ccccc2)cc1,2%,1%,.,34,32*,.
Nc1ccccc1SCC(=O)Nc1ccc2c(c1)OCCO2,-6%,.,-10%,87*,37*,-12%
CN(C(=O)COC(=O)c1n[nH]c2ccccc12)c1ccccc1,15%,6%,0%,41,27*,17%
